Experimental findings from PubChem BioAssay (EPA / NIEHS) are described below.

Records with an inconclusive call do not appear. Calls of active or inactive are those of the source. How the source made its calls: active means hit-call score of the fitted dose curve at least 0.9, where 1 is the maximum; inconclusive means response in the unintended direction; inactive means score below 0.9.

One may read the AC50 as the concentration at which the activity in the assay is half-maximal.

Bile acid receptor (Homo sapiens), sequence (Q96RI1 whole entry, looked up, the tested form may be a part): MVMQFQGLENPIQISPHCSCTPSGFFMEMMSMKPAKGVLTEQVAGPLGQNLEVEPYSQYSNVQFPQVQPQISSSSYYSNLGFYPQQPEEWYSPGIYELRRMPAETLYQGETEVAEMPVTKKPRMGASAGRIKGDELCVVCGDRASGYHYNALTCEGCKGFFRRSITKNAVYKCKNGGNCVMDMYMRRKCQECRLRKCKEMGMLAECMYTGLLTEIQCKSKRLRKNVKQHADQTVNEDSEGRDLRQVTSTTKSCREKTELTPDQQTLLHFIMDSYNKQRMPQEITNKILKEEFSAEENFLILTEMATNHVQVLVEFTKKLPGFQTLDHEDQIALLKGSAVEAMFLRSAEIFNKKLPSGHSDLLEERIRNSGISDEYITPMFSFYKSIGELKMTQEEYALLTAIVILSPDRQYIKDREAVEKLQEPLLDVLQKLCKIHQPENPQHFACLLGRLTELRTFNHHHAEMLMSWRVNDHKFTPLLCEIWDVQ

The assay concerns the target Bile acid receptor (Homo sapiens) (UniProt Q96RI1). As to the kind of experiment: OT_FXR_FXRSRC1_0480: Odyssey Thera (OT) 8-hour HEK293T Protein-Complementation Assay for Farnesoid X receptor/SRC-1 Co-activator (AID 2283383). The procedure: OT_FXR_FXRSRC1_0480 is a cell-based assay that uses HEK293T, a human kidney cell line, with measurements taken at 8 hours after chemical dosing in a 384-well plate.OT_FXR_FXRSRC1_0480 is one of one assay component(s) measured or calculated from the OT_FXR_FXRSRC1_0480 assay. It is designed to make measurements of protein fragment complementation, a form of binding reporter, as detected with fluorescence intensity signals by Protein-fragment Complementation technology.Data from the assay component OT_FXR_FXRSRC1_0480 was analyzed into 1 assay endpoint. This assay endpoint, OT_FXR_FXRSRC1_0480, was analyzed in the positive analysis fitting direction relative to DMSO as the negative control and baseline of activity. Using a type of binding reporter, measures of receptor for gain-of-signal activity can be used to understand the binding at the pathway-level as they relate to the gene NR1H4. Furthermore, this assay endpoint can be referred to as a primary readout, because the performed assay has only produced 1 assay endpoint. To generalize the intended target to other relatable targets, this assay endpoint is annotated to the nuclear receptor intended target family, where the subfamily is non-steroidal.
Protein-fragment complementation assay, or PCA, is a method for the identification and quantification of protein-protein interactions. In the PCA, the proteins of interest ("bait" and "prey") are each covalently linked to fragments of a third protein (e.g. DHFR, which acts as a "reporter"). Interaction between the bait and the prey proteins brings the fragments of the reporter protein in close proximity to allow them to form a functional reporter protein whose activity can be measured.
Regarding `CC(C)=CCCC(C)CC=O` (stereo unspecified), the outcome was inactive.
With `BrC1CCC(Br)C(Br)CCC(Br)C(Br)CCC1Br` (stereo unspecified), the AC50 was 18.2 µM (active).
Same read-out and setting: the figure for `c1ccc(CCCc2ccccn2)cc1` is 50 µM (active).
For the compound `CC(C)(C#N)c1cc(Cn2cncn2)cc(C(C)(C)C#N)c1`, the result was inactive.
With `C=CC(C)(O)CCC=C(C)CCC=C(C)C` (stereo unspecified), the AC50 was 59.4 µM (active).
Still for that read-out and setting: next, `CCC(=O)/C=C/C1C(C)=CCCC1(C)C` (stereo unspecified): 50 µM (active).
As to `NCCCN1CCOCC1`, the call was inactive.
Same read-out and setting: the entry for `O=Nc1ccc(Nc2ccccc2)cc1` is “inactive”.
In the case of `CCN(CC)c1ccc2c(-c3ccccc3C(=O)O)c3ccc(=[N+](CC)CC)cc-3oc2c1`, the AC50 was 35.2 µM (active).
Consider `COc1c(Cl)c(Cl)c(Cl)c(Cl)c1Cl`, for which the call was inactive.
Turning to `O=C1NC(=O)c2ccccc21`, the compound was classed as inactive.
The same measure, in the same setting: next, `CC(=O)C=CC1=C(C)CCCC1(C)C`: “inactive”.
Still for that read-out and setting: the entry for `CCCCCCCCCCCCCC(=O)O` is “inactive”; for `CCCC/C=C\CCCCCCCCCC=O` it is “inactive”.
Same read-out and setting: the entry for `OCCN1CCNCC1` is “inactive”.
For the compound `COc1cc(C(C)(C)C)c(O)c(C(C)(C)C)c1`, the AC50 is 67 µM (active).
